# Bioassay records from PubChem.
# Vif-APOBEC3G blk: inhibitors of Vif-APOBEC3G interaction | HeLa A3G-eYFP + Vif (tagged APOBEC3G with the HIV-1 protein that degrades it), YFP fluorescence, overnight | Potency, µM (series often up to 46.1 µM), most hits filed as inhibitors | 410,000 tested, 0.076% active | AID 602310; note: nearly all actives have a fitted effect of over 60% in size
#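 Read-out is eYFP fluorescence (Ex 488/Em 500-530) from Vif-expressing HeLa A3G-eYFP cells; more signal means A3G escaped Vif-mediated degradation. Cells plated overnight, compound pinned in, incubated overnight at 37 deg C.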
# Vif-APOBEC3F blk: blocks the Vif interaction with APOBEC3F; Potency, µM (highest dose often 46.1 µM); 390,000 tested, 0.2% active; HeLa A3F-eYFP + Vif (tagged APOBEC3F with the HIV-1 protein that degrades it), YFP fluorescence increase; note: nearly all actives have a fitted effect of over 65% in size
#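 HeLa cells stably expressing A3F-eYFP plus Vif, plated and incubated overnight at 37 deg C, then exposed to compounds overnight at 37 deg C. Blocked degradation read as raised yellow fluorescence (Ex 488/Em 500-530).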
# Rango dissoc inh: inhibitors of RanGTP-induced Rango-importin beta complex dissociation | 340,000 tested, 0.071% active | Biochemical FRET Rango-importin beta, RanGTP-induced dissociation | AID 540253 | Potency, µM (highest dose often 46.1 µM) | O95149+P62826; calls by dose curve; note: nearly all actives have a fitted effect of over 45% in size
#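 Rango/importin beta premix (0.1/0.25 uM final), PBS + 1 mM DTT + 0.02% Tween-20 + 0.1% BSA; cpd 5 min RT; FRET pre-read; + RanGTP-RCC1 (0.6 uM Ran, 2 mM GTP, 0.2 uM RCC1); 45 min RT; FRET post-read, ex 430, em 486/530 nm.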
# Epigenetic reg: regulators of epigenetic silencing causing reporter derepression in mouse cells; murine LDR cells, GFP reporter derepression, 30 h; Potency, µM (top dose mostly 53.9 µM), actives largely listed as activators; 280,000 tested, 0.2% active; AID 1865; note: nearly all actives have a fitted effect of over 60% in size
#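 Reporter derepression read as number of fluorescent GFP-positive objects, 20-120 um in size, counted by laser-scanning cytometer. Mouse LDR line with an epigenetically silenced CMV-GFP locus; compound incubation 30 h, 37 C.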
# Rango complex inh: inhibitors of Rango-importin beta complex formation; Rango CFP/YFP FRET sensor + importin beta, 45 min; 340,000 tested, 0.031% active; Potency, µM (series often up to 92.2 µM); AID 540263; Q14974; calls by dose curve; note: nearly all actives have a fitted effect of over 15% in size
#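 FRET biosensor (snurportin 1 IBB flanked by EYFP and cerulean), 50 nM, with compound 5 min, then 0.125 microM importin beta in PBS, 1 mM DTT, 0.02% Tween-20, 0.1% BSA. CFP/YFP ratio read after 45 min at room temperature; pre-read flags interference.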
# A number is an active result; 0 = inactive; ? = inconclusive; - = no result given; [ ] = another dose, or the depositor's remark. Compounds with a hit are over-represented: about 0.42% of the library has one in this group of screens. Unless noted, calls come from the whole dose curve; as a rule, active = well fitted curve in the direction sought with a large enough effect; inconclusive = small, poorly fitted or top-dose-only effect, or another doubt; inactive = no such curve, though single readings can be large; an effect the other way counts as inactive or inconclusive.
SMILES,Vif-APOBEC3G blk,Vif-APOBEC3F blk,Rango dissoc inh,Epigenetic reg,Rango complex inh
O=C(N/N=C/c1c(O)n(-c2ccc(Cl)cn2)c(=O)c2ccccc12)C1CC1,0,0,?,0,?
CCOc1ccc(Nc2oc(/C=C/c3ccc(OC)c(OC)c3)nc2C#N)cc1,0,0,-,32µM,-
CCCCCn1c(=O)[nH]c2cc(C(=O)Nc3cc(OC)cc(OC)c3)ccc2c1=O,0,28µM,-,0,-
O=C(Nc1ccc(N2CCCC2)cc1)c1cccc(F)c1,?,0,0,0,0
Cc1ccc2occ(-c3cc(-c4ccc(F)cc4)nc4c3COc3ccc(F)cc3-4)c(=O)c2c1,0,0,-,0,-
C(=Cc1c[nH]c2ccccc12)c1ccc2ccccc2n1,?,25.1µM,?,-,?
COc1cc2c(=O)c(S(=O)(=O)c3ccc(F)cc3)cn(Cc3ccccc3C)c2cc1OC,0,0,-,0,-
N#C/C(=C/c1ccc(N2CCCCC2)o1)C(=O)Nc1ccc(Cl)cc1,0,0,?,0.63µM,?
COCCn1c(=O)[nH]c2cc(C(=O)Nc3ccc(OC)cc3)ccc2c1=O,0,0,-,0,-
CN(C)c1ccc(/C=C/N2C=CCc3c2ccc2ccccc32)cc1,0,-,-,-,-
COCCN1CCc2nc(SCC(=O)Nc3ccc(C)c(Cl)c3)[nH]c(=O)c2C1,0,0,-,0,-
C=CCNC(=O)/C(C#N)=C/c1ccc(C)o1,0,0,0,0,0
CCc1ccc2c(c1)C(c1ccc([N+](=O)[O-])cc1)=NNC(c1ccc(F)cc1)=N2,0,0,11.6µM,0,?
CC(=O)Oc1ccc(N2C(=O)CCC2=O)cc1,0,0,0,0,0
CN1/C(=C/c2cccc[n+]2C)Sc2ccccc21,?,?,11.6µM,-,?
C/C(=N\Nc1nc(C)cc(-c2ccccc2)n1)c1ccc(F)cc1,0,20µM,0,-,0
COc1ccc(C(NC(=O)C(C)C)c2ccc3cccnc3c2O)cc1 (stereo not given),0,0,0,3.55µM,?
COc1cc2c3nnc(-c4ccc(F)cc4)c-3cn(Cc3ccccc3F)c2cc1OC,?,25.1µM,?,6.31µM,?
CC(C)CC(=O)N1C/C=C\C[C@@H](c2ccc(Cl)cc2)N(Cc2ccc(Cl)cc2)C(=O)[C@@H]1Cc1ccccc1,0,-,-,-,-
CCN(Cc1ccccc1)c1ccc(/C=C(\C#N)c2ccccn2)cc1,0,22µM,?,?,?
C(=Cc1c[nH]c2ccccc12)c1nccc2ccccc12,?,8.91µM,?,-,?
O=c1oc(/C=C/c2ccc([N+](=O)[O-])s2)nc2ccccc12,0,28.2µM,9.2µM,-,?
OCC[n+]1ccc(/C=C/c2c[nH]c3ccccc23)cc1,?,3.55µM,?,0,?
CCOC(=O)CN1C(=O)S/C(=C/c2ccc(N3CCCCC3)o2)C1=O,0,31.6µM,?,?,?
O=S(=O)(/N=C(/Sc1ccccc1)c1ccccc1)c1ccc(Cl)cc1,0,-,-,-,-
SMILES,Vif-APOBEC3G blk,Vif-APOBEC3F blk,Rango dissoc inh,Epigenetic reg,Rango complex inh
OCCCn1c(C2CCCN2c2nc(-c3ccc(Cl)cc3)cs2)nc2cc(Cl)c(Cl)cc21 (stereo not given),0,22µM,0,-,0
CCOc1cc(-c2nnc(SCC(=O)Nc3ccc(F)c(F)c3)nc2-c2ccc(OC)c(OCC)c2)ccc1OC,0,0,-,16µM,-
C=C(C)C(=O)Oc1ccc(N2C(=O)CCC2=O)cc1,0,?,0,22µM,0
CCCN1C(=O)S/C(=C\c2ccc(N3CCOCC3)o2)C1=O,?,?,?,11.2µM,?
COc1cc(OC)cc(C(=O)NCCNc2nc3cc(C)cc(C)c3cc2C#N)c1,0,0,?,-,?
CS(=O)(=O)Nc1ccc(C2=NN(S(=O)(=O)c3ccccc3)C(c3cccs3)C2)cc1 (stereo not given),?,22.4µM,0,0,?
CCN1/C(=C/C(C)=O)Sc2ccc(OC)cc21,0,0,0,0,0
Cc1ccc2c(c1)N(C)/C(=C/c1cccc[n+]1CCO)S2,?,12.6µM,?,-,?
COc1ccc(NC(=O)/C(C#N)=C/c2ccc(Br)o2)cc1,0,0,0,0,0
COC(=O)[C@@]1(Cc2ccc(OC)cc2)[C@@H]2C(=CC(=O)[C@H]2CC(=O)C(=O)N(C)C)CN1C(=O)c1ccccc1,0,0,0,0,0
CCc1ccc(NC(=O)/C(C#N)=C/c2cc3ccc(C)cc3nc2N2CCOCC2)cc1,0,7.9µM,0,?,0
